Source: PubChem BioAssay AID1159580 (chemical genetic matrix, 2015)
The whole screen tested about 5,500 compounds, of which about 2,000 (36%) were called active. Another 18% or so got no clear call; they are omitted. Rule as the data show it: active = normalized growth mostly below about 0.91 (no sharp cut-off); inconclusive = no clear call, values can overlap the other calls; inactive = mostly above about 0.92. This is one part of the list.

Experiment: chemical genetic growth profiling, strain panel (AID 1159580);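 also: tested at 20 µM; growth read once vehicle control cultures reached saturation at 30 °C; 1 = growth at the plate median or of vehicle wells; lower values mean less growth of the strain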
Details: growth OD

Measured: normalized growth

COc1ccc2cc([C@H](C)CO)ccc2c1
inactive: S. cerevisiae deletion strains, locus YJR066W, strain TOR1, hits give low values 0.935 | S. cerevisiae deletion strains, locus YJR075W, strain HOC1, hits give low values 0.998 | S. cerevisiae deletion strains, locus YKL009W, strain mrt4, hits give low values 0.935 | S. cerevisiae deletion strains, locus YKL068W, hits give low values 0.975 | S. cerevisiae deletion strains, locus YKL085W, strain MDH1 (second series), hits give low values 0.949 | S. cerevisiae deletion strains, locus YKL085W, strain MDH1, hits give low values 0.949 | S. cerevisiae deletion strains, locus YKL160W, strain elf1, hits give low values 1 | S. cerevisiae deletion strains, locus YKL190W, strain CNB1, hits give low values 0.995 | S. cerevisiae deletion strains, locus YKR001C, strain vps1, hits give low values 0.97 | S. cerevisiae deletion strains, locus YKR026C, strain gcn3, hits give low values 1.01 | S. cerevisiae deletion strains, locus YKR091W, strain srl3, hits give low values 1.01 | S. cerevisiae deletion strains, locus YLL001W, strain dnm1, hits give low values 1.01 | S. cerevisiae deletion strains, locus YLL026W, hits give low values 1.01 | S. cerevisiae deletion strains, locus YLL041C, strain sdh2, hits give low values 1.01 | S. cerevisiae deletion strains, locus YLR027C, strain aat2, hits give low values 1.01 | S. cerevisiae deletion strains, locus YLR039C, strain RIC1, hits give low values 0.991 | S. cerevisiae deletion strains, locus YLR058C, strain SHM2, hits give low values 0.977 | S. cerevisiae deletion strains, locus YLR102C, strain apc9, hits give low values 0.966 | S. cerevisiae deletion strains, locus YLR113W, strain HOG1, hits give low values 0.929 | S. cerevisiae deletion strains, locus YLR221C, strain rsa3, hits give low values 1.01 | S. cerevisiae deletion strains, locus YLR258W, strain gsy2, hits give low values 1.01 | S. cerevisiae deletion strains, locus YLR262C, strain YPT6 (second series), hits give low values 1.01 | S. cerevisiae deletion strains, locus YLR262C, strain YPT6, hits give low values 0.9 | S. cerevisiae deletion strains, locus YLR268W, strain sec22, hits give low values 1.03 | S. cerevisiae deletion strains, locus YLR320W, strain mms22, hits give low values 1.02 | S. cerevisiae deletion strains, locus YLR330W, strain CHS5, hits give low values 0.992 | S. cerevisiae deletion strains, locus YLR342W, strain FKS1 (second series), hits give low values 0.969 | S. cerevisiae deletion strains, locus YLR342W, strain FKS1, hits give low values 1.01 | S. cerevisiae deletion strains, locus YLR357W, strain rsc2, hits give low values 1 | S. cerevisiae deletion strains, locus YLR370C, strain arc18, hits give low values 1.01 | S. cerevisiae deletion strains, locus YLR371W, strain rom2, hits give low values 0.918 | S. cerevisiae deletion strains, locus YLR384C, strain iki3, hits give low values 1.01 | S. cerevisiae deletion strains, locus YLR418C, strain cdc73, hits give low values 0.968 | S. cerevisiae deletion strains, locus YML016C, strain PPZ1, hits give low values 0.989 | S. cerevisiae deletion strains, locus YML032C, strain rad52, hits give low values 0.989 | S. cerevisiae deletion strains, locus YML120C, strain ndi1, hits give low values 1.01 | S. cerevisiae deletion strains, locus YMR058W, strain fet3, hits give low values 1.01 | S. cerevisiae deletion strains, locus YMR078C, strain ctf18, hits give low values 0.969 | S. cerevisiae deletion strains, locus YMR125W, strain sto1, hits give low values 1.01 | S. cerevisiae deletion strains, locus YMR129W, hits give low values 1.02 | S. cerevisiae deletion strains, locus YMR205C, strain PFK2, hits give low values 1.02 | S. cerevisiae deletion strains, locus YMR223W, strain ubp8, hits give low values 0.964 | S. cerevisiae deletion strains, locus YMR231W, strain pep5, hits give low values 1.01 | S. cerevisiae deletion strains, locus YMR263W, strain SAP30, hits give low values 0.985 | S. cerevisiae deletion strains, locus YMR307W, strain GAS1, hits give low values 1.04 | S. cerevisiae deletion strains, locus YNL067W, strain RPL9B, hits give low values 0.991 | S. cerevisiae deletion strains, locus YNL071W, strain lat1, hits give low values 1.01 | S. cerevisiae deletion strains, locus YNL128W, strain TEP1, hits give low values 0.979 | S. cerevisiae deletion strains, locus YNL153C, strain GIM3, hits give low values 0.996 | S. cerevisiae deletion strains, locus YNL183C, strain NPR1, hits give low values 0.917 | S. cerevisiae deletion strains, locus YNL209W, strain ssb2, hits give low values 1.01 | S. cerevisiae deletion strains, locus YNL233W, strain BNI4, hits give low values 1.01 | S. cerevisiae deletion strains, locus YNL248C, strain rpa49, hits give low values 0.968 | S. cerevisiae deletion strains, locus YNL250W, strain rad50, hits give low values 0.956 | S. cerevisiae deletion strains, locus YNL271C, strain bni1, hits give low values 0.979 | S. cerevisiae deletion strains, locus YNL298W, strain CLA4, hits give low values 0.949 | S. cerevisiae deletion strains, locus YNL307C, strain MCK1, hits give low values 0.97 | S. cerevisiae deletion strains, locus YNL322C, strain KRE1 (second series), hits give low values 1.01 | S. cerevisiae deletion strains, locus YNL322C, strain KRE1, hits give low values 0.996 | S. cerevisiae deletion strains, locus YNR049C, strain mso1, hits give low values 1.01 | S. cerevisiae deletion strains, locus YNR052C, strain pop2, hits give low values 0.975 | S. cerevisiae deletion strains, locus YOL006C, strain TOP1, hits give low values 0.91 | S. cerevisiae deletion strains, locus YOL012C, strain htz1 1.3 | S. cerevisiae deletion strains, locus YOL147C, strain pex11, hits give low values 0.941 | S. cerevisiae deletion strains, locus YOR001W, strain rrp6, hits give low values 1.02 | S. cerevisiae deletion strains, locus YOR061W, strain CKA2, hits give low values 0.968 | S. cerevisiae deletion strains, locus YOR069W, strain VPS5, hits give low values 0.988 | S. cerevisiae deletion strains, locus YOR070C, strain gyp1, hits give low values 1.01 | S. cerevisiae deletion strains, locus YOR080W, strain dia2, hits give low values 1.01 | S. cerevisiae deletion strains, locus YOR083W, strain WHI5, hits give low values 1.01 | S. cerevisiae deletion strains, locus YOR106W, strain vam3, hits give low values 1 | S. cerevisiae deletion strains, locus YOR136W, strain idh2, hits give low values 0.977 | S. cerevisiae deletion strains, locus YOR144C, strain elg1, hits give low values 0.978 | S. cerevisiae deletion strains, locus YOR184W, strain ser1, hits give low values 0.95 | S. cerevisiae deletion strains, locus YOR231W, strain MKK1, hits give low values 0.937 | S. cerevisiae deletion strains, locus YOR265W, strain rbl2, hits give low values 1.01 | S. cerevisiae deletion strains, locus YOR270C, strain vph1, hits give low values 0.997 | S. cerevisiae deletion strains, locus YOR290C, strain snf2, hits give low values 0.998 | S. cerevisiae deletion strains, locus YOR316C, strain cot1, hits give low values 0.976 | S. cerevisiae deletion strains, locus YPL051W, strain arl3, hits give low values 1.01 | S. cerevisiae deletion strains, locus YPL055C, strain LGE1, hits give low values 0.98 | S. cerevisiae deletion strains, locus YPL078C, strain atp4, hits give low values 1.01 | S. cerevisiae deletion strains, locus YPL106C, strain sse1, hits give low values 1.04 | S. cerevisiae deletion strains, locus YPL240C, strain hsp82, hits give low values 1.01 | S. cerevisiae deletion strains, locus YPL241C, strain CIN2, hits give low values 0.985 | S. cerevisiae deletion strains, locus YPL256C, strain CLN2, hits give low values 0.924 | S. cerevisiae deletion strains, locus YPR119W, strain clb2, hits give low values 0.971 | S. cerevisiae deletion strains, locus YPR141C, strain kar3, hits give low values 0.959 | S. cerevisiae deletion strains, locus YPR163C, strain tif3, hits give low values 0.978 | S. cerevisiae deletion strains, locus YPR167C, strain met16, hits give low values 0.977 | S. cerevisiae deletion strains, strain wtn01, hits give low values 0.968 | S. cerevisiae strains, strain wild type, hits give low values 0.979
